Common to all, as to assay: DAPPL (digital affinity profiling via proximity ligation, sequencing); 10 mM Tris-HCl pH 7.5, 50 mM NaCl, 1 mM DTT, 4% glycerol, room temperature, 30 min; GST-TFs on glutathione beads, 16-mer random dsDNA library, 0.1% formaldehyde crosslink after washing; high values mean tight binding
Common to all, as to details: protein: recombinant; tags: N-terminal GST; dsDNA, one strand shown

In assay [1] the target is T1, ERF (Homo sapiens, UniProt P50548 1-548).
T1 sequence: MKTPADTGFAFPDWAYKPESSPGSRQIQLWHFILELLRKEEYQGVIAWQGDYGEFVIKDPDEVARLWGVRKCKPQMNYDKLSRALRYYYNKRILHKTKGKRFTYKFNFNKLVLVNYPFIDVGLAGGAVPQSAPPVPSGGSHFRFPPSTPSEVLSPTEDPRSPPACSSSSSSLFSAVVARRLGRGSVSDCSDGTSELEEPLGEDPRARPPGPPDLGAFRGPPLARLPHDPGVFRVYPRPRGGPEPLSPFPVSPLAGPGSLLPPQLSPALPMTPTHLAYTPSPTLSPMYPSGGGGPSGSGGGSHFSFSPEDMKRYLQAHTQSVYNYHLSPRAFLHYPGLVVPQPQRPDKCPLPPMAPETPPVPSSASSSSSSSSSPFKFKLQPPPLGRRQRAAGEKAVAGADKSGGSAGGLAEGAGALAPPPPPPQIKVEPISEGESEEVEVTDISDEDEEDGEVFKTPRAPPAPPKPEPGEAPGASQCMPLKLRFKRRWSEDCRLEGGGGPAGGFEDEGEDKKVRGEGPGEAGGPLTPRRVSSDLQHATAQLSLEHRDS
An outline of the steps: (§1)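 In yeast, human transcription factors were expressed with a GST fusion, then pulled down on glutathione beads and given DNA barcodes. Pooled with a tag-only sample, they were exposed to 200 nmole of a 16-mer random double-stranded DNA library (Tris/NaCl/DTT/glycerol buffer, room temperature, 30 min), washed, crosslinked with 0.1% formaldehyde, proximity-ligated using BsaI/T4 ligase for 1 h at 37 °C, PCR-amplified and read on an Illumina NextSeq500. Each hexamer's frequency of reads for a factor, divided by the matching frequency for the tag-only sample, gives the binding signal.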

Assay [2] concerns the target T2, ETV3L (Homo sapiens, UniProt Q6ZN32 1-361).
T2 sequence: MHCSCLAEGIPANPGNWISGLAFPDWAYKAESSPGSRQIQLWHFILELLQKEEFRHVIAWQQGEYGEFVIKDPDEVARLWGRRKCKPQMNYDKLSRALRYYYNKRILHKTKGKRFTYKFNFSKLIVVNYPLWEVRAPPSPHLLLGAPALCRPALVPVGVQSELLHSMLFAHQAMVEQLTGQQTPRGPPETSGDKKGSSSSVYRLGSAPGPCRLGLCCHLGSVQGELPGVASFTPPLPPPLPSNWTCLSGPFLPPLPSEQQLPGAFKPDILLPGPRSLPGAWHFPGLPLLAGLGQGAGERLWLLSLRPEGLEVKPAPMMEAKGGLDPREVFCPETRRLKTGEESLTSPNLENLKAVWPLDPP
In outline:
as §1

In assay [3] the target is T3, ETS2 (Homo sapiens, UniProt P15036 1-469).
T3 sequence: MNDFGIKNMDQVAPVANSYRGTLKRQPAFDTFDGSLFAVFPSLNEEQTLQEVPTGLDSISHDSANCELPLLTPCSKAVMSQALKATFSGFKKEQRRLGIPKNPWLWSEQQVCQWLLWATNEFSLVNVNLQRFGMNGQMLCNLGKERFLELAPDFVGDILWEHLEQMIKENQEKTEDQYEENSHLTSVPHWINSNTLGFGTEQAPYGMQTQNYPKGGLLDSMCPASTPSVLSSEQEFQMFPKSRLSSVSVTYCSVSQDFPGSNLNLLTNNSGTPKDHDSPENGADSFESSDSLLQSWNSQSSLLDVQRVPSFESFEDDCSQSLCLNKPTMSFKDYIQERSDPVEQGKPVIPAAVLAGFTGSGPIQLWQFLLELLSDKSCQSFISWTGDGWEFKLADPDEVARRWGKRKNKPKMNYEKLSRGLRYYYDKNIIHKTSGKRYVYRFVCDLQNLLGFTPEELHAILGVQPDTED
An outline of the steps: as §1

Assay [4] concerns the target T4, SPDEF (Homo sapiens, UniProt O95238 1-335).
T4 sequence: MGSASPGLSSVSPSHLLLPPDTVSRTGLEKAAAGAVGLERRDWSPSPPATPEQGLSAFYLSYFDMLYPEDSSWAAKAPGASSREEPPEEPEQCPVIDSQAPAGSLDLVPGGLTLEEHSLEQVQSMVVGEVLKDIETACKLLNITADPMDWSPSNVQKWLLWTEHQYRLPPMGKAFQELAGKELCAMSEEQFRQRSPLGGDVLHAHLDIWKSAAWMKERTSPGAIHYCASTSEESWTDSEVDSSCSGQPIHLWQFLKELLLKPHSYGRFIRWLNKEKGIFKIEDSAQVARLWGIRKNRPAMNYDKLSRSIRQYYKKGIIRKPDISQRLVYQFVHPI
An outline of the steps:
as §1

Assay [5] addresses T5, ETV7 (Homo sapiens, UniProt Q9Y603 1-341).
T5 sequence: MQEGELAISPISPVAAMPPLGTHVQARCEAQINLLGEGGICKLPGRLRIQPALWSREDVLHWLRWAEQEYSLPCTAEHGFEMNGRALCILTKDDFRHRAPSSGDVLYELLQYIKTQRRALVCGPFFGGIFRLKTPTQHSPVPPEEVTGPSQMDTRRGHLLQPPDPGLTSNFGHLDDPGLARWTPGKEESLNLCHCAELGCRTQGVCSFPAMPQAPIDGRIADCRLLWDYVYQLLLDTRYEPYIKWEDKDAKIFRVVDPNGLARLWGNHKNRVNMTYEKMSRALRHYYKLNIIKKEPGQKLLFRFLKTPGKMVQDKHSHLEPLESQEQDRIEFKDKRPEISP
In outline: as §1

Assay [6] deals with T6, ELF5 (Homo sapiens, UniProt Q9UKW6-2 1-255).
T6 sequence: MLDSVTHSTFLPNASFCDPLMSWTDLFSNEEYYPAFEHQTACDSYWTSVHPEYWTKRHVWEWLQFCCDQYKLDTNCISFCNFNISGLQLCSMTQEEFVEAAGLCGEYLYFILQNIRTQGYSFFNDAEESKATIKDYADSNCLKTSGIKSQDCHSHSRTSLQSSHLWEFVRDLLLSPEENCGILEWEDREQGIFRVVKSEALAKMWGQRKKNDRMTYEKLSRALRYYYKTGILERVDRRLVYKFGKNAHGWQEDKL
An outline of the steps:
as §1

Assay [7] has as its target T7, ETV3 (Homo sapiens, UniProt P41162-2 1-143).
T7 sequence: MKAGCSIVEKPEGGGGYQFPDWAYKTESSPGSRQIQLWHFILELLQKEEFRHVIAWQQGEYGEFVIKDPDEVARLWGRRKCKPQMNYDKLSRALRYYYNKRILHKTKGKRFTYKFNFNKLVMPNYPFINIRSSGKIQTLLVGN
In outline: as §1

Assay [8] has as its target ETV6 (Homo sapiens, UniProt P41212 1-452). An outline of the steps:
as §1

ETV6, sequence (P41212 whole entry): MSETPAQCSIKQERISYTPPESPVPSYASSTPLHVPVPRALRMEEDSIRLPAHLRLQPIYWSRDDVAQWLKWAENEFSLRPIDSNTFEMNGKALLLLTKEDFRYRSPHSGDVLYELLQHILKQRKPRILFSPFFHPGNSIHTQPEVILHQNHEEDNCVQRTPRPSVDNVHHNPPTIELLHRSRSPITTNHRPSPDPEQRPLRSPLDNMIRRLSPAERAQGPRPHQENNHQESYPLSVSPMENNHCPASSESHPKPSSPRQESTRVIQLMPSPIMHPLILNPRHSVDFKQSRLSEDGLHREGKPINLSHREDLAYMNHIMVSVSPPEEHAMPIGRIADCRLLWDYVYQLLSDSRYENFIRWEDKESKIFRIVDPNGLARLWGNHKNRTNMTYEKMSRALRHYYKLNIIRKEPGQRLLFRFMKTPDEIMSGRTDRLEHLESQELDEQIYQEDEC

With GGGCTA, the binding signal is 1.02 fold enrichment (6-mer frequency, TF over GST control) in assay [1]; 1.18 fold enrichment (6-mer frequency, TF over GST control) in assay [2]; 1.2 fold enrichment (6-mer frequency, TF over GST control) in assay [3]; 1.09 fold enrichment (6-mer frequency, TF over GST control) in assay [4]; 1.06 fold enrichment (6-mer frequency, TF over GST control) in assay [5]; 1.09 fold enrichment (6-mer frequency, TF over GST control) in assay [6]. Further, the binding signal in assay [7] is 1.12 fold enrichment (6-mer frequency, TF over GST control); in assay [8], 1.13 fold enrichment (6-mer frequency, TF over GST control).

For the sequence GCATCC, the binding signal was 1.43 fold enrichment (6-mer frequency, TF over GST control) in assay [1]; 1.56 fold enrichment (6-mer frequency, TF over GST control) in assay [2]; 1.61 fold enrichment (6-mer frequency, TF over GST control) in assay [3]; 2.71 fold enrichment (6-mer frequency, TF over GST control) in assay [4]; 1.43 fold enrichment (6-mer frequency, TF over GST control) in assay [5]; 1.64 fold enrichment (6-mer frequency, TF over GST control) in assay [6]. The binding signal in assay [7] was 1.62 fold enrichment (6-mer frequency, TF over GST control); in assay [8], 1.57 fold enrichment (6-mer frequency, TF over GST control).

Take CTCCTG: the binding signal in assay [1] is 1.49 fold enrichment (6-mer frequency, TF over GST control); in assay [2] it was 1.72 fold enrichment (6-mer frequency, TF over GST control); in assay [3] it was 1.86 fold enrichment (6-mer frequency, TF over GST control); in assay [4], 1.6 fold enrichment (6-mer frequency, TF over GST control); in assay [5], 1.64 fold enrichment (6-mer frequency, TF over GST control); in assay [6] it was 1.6 fold enrichment (6-mer frequency, TF over GST control). Further, the binding signal in assay [7] is 1.43 fold enrichment (6-mer frequency, TF over GST control); in assay [8], 1.59 fold enrichment (6-mer frequency, TF over GST control).

For the sequence AGTTTC, the binding signal in assay [1] is 1.22 fold enrichment (6-mer frequency, TF over GST control); in assay [2], 1.33 fold enrichment (6-mer frequency, TF over GST control); in assay [3], 1.3 fold enrichment (6-mer frequency, TF over GST control); in assay [4] it was 1.19 fold enrichment (6-mer frequency, TF over GST control); in assay [5], 1.29 fold enrichment (6-mer frequency, TF over GST control); in assay [6], 1.65 fold enrichment (6-mer frequency, TF over GST control). For the same sequence, the binding signal in assay [7] is 1.36 fold enrichment (6-mer frequency, TF over GST control); in assay [8], 1.29 fold enrichment (6-mer frequency, TF over GST control).

In the case of CTCGCC, the binding signal in assay [1] was 1.4 fold enrichment (6-mer frequency, TF over GST control); in assay [2], 1.2 fold enrichment (6-mer frequency, TF over GST control); in assay [3] it was 1.25 fold enrichment (6-mer frequency, TF over GST control); in assay [4], 1.07 fold enrichment (6-mer frequency, TF over GST control); in assay [5], 1.16 fold enrichment (6-mer frequency, TF over GST control); in assay [6], 1.26 fold enrichment (6-mer frequency, TF over GST control). The binding signal in assay [7] is 1.2 fold enrichment (6-mer frequency, TF over GST control); in assay [8], 1.29 fold enrichment (6-mer frequency, TF over GST control).

In the case of AGAAAT, the binding signal is 1.13 fold enrichment (6-mer frequency, TF over GST control) in assay [1]; 1.17 fold enrichment (6-mer frequency, TF over GST control) in assay [2]; 1.21 fold enrichment (6-mer frequency, TF over GST control) in assay [3]; 1.03 fold enrichment (6-mer frequency, TF over GST control) in assay [4]; 1.21 fold enrichment (6-mer frequency, TF over GST control) in assay [5]; 1.15 fold enrichment (6-mer frequency, TF over GST control) in assay [6]. In addition, the binding signal in assay [7] was 1.09 fold enrichment (6-mer frequency, TF over GST control); in assay [8], 1.18 fold enrichment (6-mer frequency, TF over GST control).

Take TCCTGG: the binding signal in assay [1] was 1.43 fold enrichment (6-mer frequency, TF over GST control); in assay [2] it was 1.83 fold enrichment (6-mer frequency, TF over GST control); in assay [3], 1.82 fold enrichment (6-mer frequency, TF over GST control); in assay [4], 2.13 fold enrichment (6-mer frequency, TF over GST control); in assay [5], 1.56 fold enrichment (6-mer frequency, TF over GST control); in assay [6], 2.35 fold enrichment (6-mer frequency, TF over GST control). Further, the binding signal was 1.74 fold enrichment (6-mer frequency, TF over GST control) in assay [7] and 1.77 fold enrichment (6-mer frequency, TF over GST control) in assay [8].

For the origin of these results see article PMC7862700, “An all-to-all approach to the identification of sequence-specific readers for epigenetic DNA modifications on cytosine”.
